A selection: hits, their analogues and other compounds. The true share with any hit is near 14%.
USP28 inh = inhibitors of human USP28 deubiquitinase | purified USP28, Ub-rhodamine cleavage fluorescence, 30 min | inhibition, % at 25 µM | 47,000 compounds, 3% hits
USP30 inh = human USP30 deubiquitinase inhibition. purified USP30, Ub-rhodamine cleavage fluorescence. inhibition, % at 25 µM. 47,000 compounds, 5.3% hits
USP10 inh = blocks human USP10 ubiquitin-rhodamine cleavage | Q14694 | inhibition, % at 20 µM | purified USP10, Ub-rhodamine fluorescence, 60 min | AID 1645856 | 47,000 compounds, 1.1% hits
USP17 block = human USP17-like deubiquitinase inhibition; inhibition, % at 50 µM; 47,000 compounds, 6.5% hits; purified USP17, Ub-rhodamine cleavage fluorescence, 3 h
Target sequence (A8MUK1 whole entry, looked up): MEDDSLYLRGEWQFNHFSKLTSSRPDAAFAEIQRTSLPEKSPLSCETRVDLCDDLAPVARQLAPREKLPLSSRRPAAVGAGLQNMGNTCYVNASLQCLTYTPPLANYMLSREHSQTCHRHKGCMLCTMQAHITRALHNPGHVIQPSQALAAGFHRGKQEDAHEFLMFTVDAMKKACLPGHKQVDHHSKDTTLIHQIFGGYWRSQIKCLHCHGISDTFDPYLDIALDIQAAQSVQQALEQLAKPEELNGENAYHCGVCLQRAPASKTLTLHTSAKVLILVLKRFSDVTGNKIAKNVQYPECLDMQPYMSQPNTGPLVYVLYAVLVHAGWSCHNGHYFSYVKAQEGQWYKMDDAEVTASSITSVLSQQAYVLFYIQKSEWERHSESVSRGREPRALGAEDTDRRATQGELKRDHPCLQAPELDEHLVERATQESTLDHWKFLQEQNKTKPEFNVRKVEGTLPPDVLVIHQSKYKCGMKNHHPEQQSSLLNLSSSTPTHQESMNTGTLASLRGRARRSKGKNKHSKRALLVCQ
USP8 block = human USP8 deubiquitinase inhibition; purified USP8, Ub-rhodamine cleavage fluorescence, 30 min; inhibition, % at 20 µM; 47,000 compounds, 4.2% hits; P40818; AID 1645853
Starred values were filed as active, the others as inactive; · = no result shown. Rule as the data show it: active = inhibition above about 30%; inactive = the rest.

SMILES | USP28 inh | USP30 inh | USP10 inh | USP17 block | USP8 block
Cc1ccc(C(=O)Nc2ncn(CC(=O)Nc3ccccc3)n2)cc1 | 21 | 41* | 0 | 25 | 15
O=S(=O)(Nc1ccc(Oc2ccccc2)cc1)c1ccccc1 | 60* | 64* | 23 | 70* | 34*
COc1cnc(CSc2ncccn2)cc1OCC(=O)Nc1cc(C)ccc1C | -17 | 55* | -1 | -16 | -63
CCCn1c(=O)c2cc(C(=O)Nc3ccccc3)nn2c2ccccc21 | -2 | 0 | 3 | 31* | -15
COc1ccc(-c2ocnc2C(=O)Nc2cccc(Cl)c2C)cc1OC | 0 | 58* | -2 | 28 | -23
Cc1ccc(-c2c3c4n(c(-c5ccc(Cl)c(Cl)c5)cn4c2C(=O)NC2CCCCC2)CCCC3)cc1 | -28 | -91 | -4 | -2 | 44*
Cn1c(=O)c2nc(-c3ccc(Cl)cc3)nnc2n(C)c1=O | 16 | 13 | 40* | 19 | 99*
Fc1ccc(-c2[nH]ncc2CN2CCN(c3ccccn3)CC2)cc1 | 10 | 12 | -2 | -3 | 1
CS(=O)(=O)c1cccc(N2CCN(CC3CC3)C2=O)c1 | 33* | 15 | 1 | 10 | 2
Cc1ccc(S(=O)(=O)NCc2ccc(C(=O)NCCc3ccc(S(N)(=O)=O)cc3)cc2)cc1 | 69* | 88* | 49* | 88* | 63*
CCc1nc(-c2cccc(NC(=O)c3ccc(C#N)cc3)c2)no1 | 15 | 0 | 8 | 0 | 2
O=C1Nc2ccccc2S/C1=C/c1ccccc1 | -43 | -29 | -2 | -15 | -10
COC(=O)c1ccccc1NC(=O)c1cc(-c2ccco2)on1 | -34 | -153 | -2 | 16 | 16
Nc1ncccc1C(=O)N1CC[C@@H]2[C@H]1CCCC(=O)N2Cc1ccc(F)cc1 | 5 | 9 | -4 | -4 | -2
O=c1ccc(-c2nnc3c4ccccc4c(Cc4ccccc4)nn23)n[nH]1 | 10 | 0 | 5 | 3 | 59*
NS(=O)(=O)c1ccc(CCNc2ccn3nc(-c4ccccc4)cc3n2)cc1 | -4 | 23 | 2 | 31* | -29
COc1ccc(CCNCc2cc3c(C(C)(C)C)nn(-c4ccccc4)c3[nH]c2=O)cc1OC | 0 | 20 | 0 | 9 | 46*
Cn1c(=O)sc2cc(NC(=O)c3ccc(Br)cc3)ccc21 | -2 | -49 | 1 | 59* | 3
O=c1cc(CN2CCc3ccccc3C2)nc2nc(NCc3ccccc3)[nH]n12 | 8 | 13 | 1 | 12 | 0
COc1ccc(C)cc1NC(=O)COc1ccc2c(c1)OCO2 | -5 | -1 | 4 | 52* | 37*
CCc1cccc(NC(=O)N2CCCC3(CCCN3C)C2)c1 (centres undefined) | -8 | -7 | 3 | -9 | 4
COc1cccc(CC(=O)Nc2ccc3nc(C)sc3c2)c1 | 0 | -12 | -2 | -10 | -16
Cc1ccccc1NC(=O)CNc1ccc(C#N)cc1 | 0 | -7 | -5 | -7 | 9
O=C(CN1CCC2(CC1)Nc1cc(Cl)ccc1C1=NCCN12)Nc1ccccn1 | -30 | -97 | -5 | 23 | 4
O=C(Nc1ccc(F)c(Cl)c1)c1ccc(N2CCCCS2(=O)=O)cc1Cl | 52* | 0 | 7 | 3 | 0
SMILES | USP28 inh | USP30 inh | USP10 inh | USP17 block | USP8 block
COc1ccc(C)cc1NC(=O)COc1ncnc2ccccc12 | 14 | 9 | 1 | 0 | 0
COc1ccc2[nH]c3c(c2c1)CCN1C(=O)N(c2ccccc2C(=O)NCC(C)c2ccccc2)C(=O)[C@]31C (some centres undefined) | 5 | 14 | 11 | 9 | 25
Cc1ccc(NC(=O)c2ccc(N3CCOCC3)nn2)cc1F | 26 | 2 | 1 | 71* | -5
CC(=O)c1c(C)oc2c1cc(OC(=O)c1ccccc1)c1ccccc12 | 10 | 13 | 2 | 0 | 13
CC(C)C[C@H](NC(=O)c1ccc2nc(-n3cccc3)sc2c1)C(=O)NCc1ccco1 | -21 | -159 | 14 | -17 | 53*
Cc1ccc(-c2nnc(-n3ncc(C#N)c3N)c3ccccc23)cc1C | 12 | 0 | 1 | 62* | 0
COc1ccccc1OCc1ccc(C(=O)Nc2ccc(F)cc2C)cc1 | -2 | 13 | 7 | 53* | 0
Cc1cc(NCC2CCCO2)n2nc(-c3cccc(Cl)c3)c(C)c2n1 (centres undefined) | 7 | 22 | 5 | 26 | 6
O=C(NCCCN1CCCC1=O)c1cc2cn(C3CC3)cc2s1 | -44 | -209 | -10 | 14 | 66*
CN(C(=O)c1ccc(-c2ccc(F)cc2)s1)c1ccccc1 | 0 | -4 | 2 | 1 | 12
COc1ccc(CNC(=O)C2(C)Cn3nc(-c4ccco4)cc3C(=O)N2Cc2ccccc2)cc1 (centres undefined) | -4 | -34 | -4 | 12 | -5
Cc1cc(C)n(CC(=O)NCc2ccc(F)cc2F)c1-c1nc(C2CC2)no1 | 14 | 33* | 2 | 31* | 16
COc1cc(CCC(=O)N(C)C(c2ccccc2)c2ccccc2)cc(OC)c1OC | 4 | 0 | 3 | 5 | 1
O=C(c1ccc(Cl)cc1)N(Cc1ccc2c(c1)CCO2)C1CC1 | 7 | 18 | 3 | 7 | 7
Cc1ccc(S(=O)(=O)NCCc2cn(C)c3ncccc23)cc1 | -5 | -2 | 3 | -7 | 9
COc1cccc(C(CNC(=O)CCc2ccccc2)N2CCOCC2)c1 (centres undefined) | -3 | 0 | 1 | -5 | -1
Cc1cc(OCC(=O)Nc2c(C)cccc2C)nc(N2CCCCCC2)n1 | 5 | 9 | -2 | 30* | 2
O=C1CCN(C(=O)COc2ccc(Cl)cc2)c2ccccc2N1 | -4 | 15 | 1 | -9 | 1
CCOc1ccc(NS(=O)(=O)c2c[nH]c3ccc([N+](=O)[O-])cc23)cc1 | 15 | 63* | 8 | 53* | -12
N#CCCc1c(-c2ccccc2)nc2[nH]c3ccccc3n2c1=O | 6 | 11 | 12 | 16 | 39*
COc1ccc(-c2csc3ncn(CC(=O)N4CCc5ccccc54)c(=O)c23)cc1 | -37 | -142 | -3 | -25 | -29
Cc1cccc(CSCCNC(=O)CN2C(=O)c3cccc4cccc2c34)c1 | 4 | 23 | -1 | 41* | 0
O=C(Cc1cc(-c2ccccc2)on1)NCc1c(F)cccc1F | 27 | 23 | -1 | 53* | 21
COc1ccc(CN(C(=O)c2cc(-c3ccccc3)on2)C2CCS(=O)(=O)C2)cc1 (centres undefined) | 3 | 10 | 8 | 18 | 11

Source: PubChem BioAssay (Buhrlage Lab, Dana-Farber Cancer Institute and Novartis Institutes for BioMedical Research (Cambridge, Mass))
